Compound activity as filed in PubChem.
Only some compounds are listed: those with a hit (about 11% of all), similar ones and a draw of the others.
JMJD2A Tudor inh: JMJD2A Tudor domain (human) inhibition. Potency, µM (highest dose often 114 µM), usual class: inhibitors. 390,000 tested, 4.4% active. AID 504339. AlphaScreen JMJD2A-Tudor / H3K4me3 peptide binding; also: nearly all actives have a fitted effect of over 50% in size
HP1b chromo inh: blocks HP1-beta chromodomain binding to methylated histone tails. P83916. AlphaScreen HP1-beta / biotin-H3K9me3 peptide binding. Potency, µM (series often up to 114 µM), actives largely listed as inhibitors. 390,000 tested, 0.56% active. AID 540317; also: nearly all actives have a fitted effect of over 70% in size
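Compound inhibition of the preformed complex between 50 nM HP1-beta and 50 nM biotinylated H3K9me3 peptide was read by AlphaScreen. Buffer was PBS pH 7.4 with 0.01% Tween-20. Incubations ran 30 min at room temperature, with 10 ug/mL donor/acceptor beads.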
BAZ2B block: inhibitors of human BAZ2B bromodomain | Q9UIF8 | AlphaScreen BAZ2B-H3K14Ac peptide displacement | Potency, µM (highest dose often 114 µM), actives largely listed as inhibitors | 360,000 tested, 4.4% active | AID 504333; also: nearly all actives have a fitted effect of over 60% in size
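AlphaScreen displacement of biotin-H3(5-23)K14Ac peptide (50 nM final) from BAZ2B (50 nM final) in PBS pH 7.4, 0.01% Tween-20; complex preformed 30 min RT, then compounds (top 110 uM) 30 min RT, beads 20 min dark.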
L3MBTL1 block: blocks human L3MBTL1; Q9Y468; AlphaScreen L3MBTL1–H3K9me1 peptide binding; Potency, µM (doses to about 57.1 µM), actives largely listed as inhibitors; 230,000 tested, 0.66% active; AID 485360; also: nearly all actives have a fitted effect of over 60% in size
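Displacement of a biotinylated histone H3(1-15) peptide monomethylated at Lys9 (75 nM) from L3MBTL1 (50 nM) was measured by AlphaScreen after a 30 min room-temperature compound incubation; cefsulodin titration served as intraplate control.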
G9a block: G9a (human) methyltransferase inhibition; 350,000 tested, 8.8% active; Q96KQ7; Potency, µM (doses to about 102 µM), hits mostly inhibitors; G9a H3K9 monomethylation, AlphaScreen, 2 h; also: nearly all actives have a fitted effect of over 75% in size
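Methyltransferase reactions run at room temperature for 2 h (20 nM enzyme, 500 nM biotin-H3K9 peptide, 20 uM SAM) after a 15 min compound preincubation; product detected by AlphaScreen beads and anti-H3K9me1 antibody.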
Hits are given with their value; . = inactive; ? = inconclusive; / = no result given; [ ] = dose if it differs, or a comment. Calls follow the shape of the dose curve; as a rule, active = well fitted inhibition curve with a large enough effect; inconclusive = small, poorly fitted or top-dose-only effect; inactive = no such curve, though single readings can be large or run the other way.

SMILES	JMJD2A Tudor inh	HP1b chromo inh	BAZ2B block	L3MBTL1 block	G9a block
O=c1[nH]n2c(=O)c3c([nH]c2c1N=Nc1cccc(Cl)c1)CCC3	4µM	?	35µM	3.5µM	?
O=c1c(-c2cc(-c3ccccc3)nc3c2COc2ccc(Cl)cc2-3)coc2ccc(F)cc12	.	.	.	/	.
CCN(CC)C(=O)CSc1nc2cc3c(cc2c(=O)n1Cc1ccc(C(=O)NCCc2ccc(OC)c(OC)c2)cc1)OCO3	.	.	.	/	.
Cc1ccc(Nc2nc(-c3sc(NC(=O)c4cccc(Cl)c4)nc3C)cs2)cc1	/	/	?	.	25µM
O=S(=O)(Cc1ccccc1)N1CCN(Cc2ccccc2)CC1	.	.	.	.	.[12.7 µM]
CC1=C(C(=O)Nc2ccc(C)cc2C)C(CC(C)C)n2nc(SCc3ccccc3C)nc2N1 (stereo not drawn)	.	.	.	/	.
N#CCCSc1ccccc1NC(=O)c1ccc(S(=O)(=O)N2CCCC2)cc1	/	/	.	.	10µM
Oc1c(C(c2ccco2)N2CCOCC2)sc2ncnn12 (stereo not drawn)	.	.	.	/	39.8µM
CCOCc1[nH]c(=S)[nH]c(=O)c1Cc1ccc(OC(C)C)cc1	.	.	.	.	50µM
CCN1CCN(S(=O)(=O)c2ccc3ccccc3c2)CC1	.	.	.	/	.
O=C(COCC(=O)NCc1ccccc1)NCc1ccccc1	.	.	.	.	.
O=C(Nc1cccc([N+](=O)[O-])c1)NC1CCS(=O)(=O)C1 (stereo not drawn)	.	.	.	/	.
CCC(C)(C)n1nnnc1C(c1cc2ccc(OC)cc2[nH]c1=O)N1CCc2ccccc2C1 (stereo not drawn)	.	.	.	.[11.4 µM]	2.5µM
CCOC(=O)C1CCCN(C2=C(NS(=O)(=O)c3ccc(Br)cc3)C(=O)c3ccccc3C2=O)C1 (stereo not drawn)	10µM	10µM	8.9µM	/	/
CCc1nnc(NC(=O)c2cc(Cl)ccn2)s1	16µM	.	20µM	/	79µM
Cc1cccc(Nc2nnc(-c3ccc(N4CCOCC4)c([N+](=O)[O-])c3)c3ccccc23)c1	?	.	?	.	10µM
Cc1ccc2[nH]c(=O)c(CN(CCc3ccccc3)C(c3nnnn3Cc3ccco3)C(C)C)cc2c1 (stereo not drawn)	?	.	.	/	?
Cc1ccc(CNCC(=O)Nc2ccc(N3CCOCC3)cc2)cc1	1.41µM	39.8µM	35.5µM	.	/
Cc1ccc(Cl)cc1NC(=O)Cn1cc(S(=O)(=O)Cc2ccccc2Cl)c2ccccc21	.	.	.	/	.
O=C(CNC(=O)c1cccs1)Nc1ccc(N2CCOCC2)cc1	.	.	.	.	.
Fc1ccccc1N1CCN(CC2CCCCC2)CC1	20µM	?	79µM	.[2.29 µM]	.[0.501 µM]
COc1ccc(N2CCN(CCNC(=O)Nc3ccc(Cl)cc3)CC2)cc1	.	.	.	/	8.91µM
Cc1ccc(S(=O)(=O)N2CCCc3cc(NC(=O)c4ccc(C(C)(C)C)cc4)ccc32)cc1	.	.	.	/	.
Cn1cnnc1SC1CCCCC1NS(=O)(=O)c1ccc(Cl)cc1 (stereo not drawn)	.	.	?	.	13µM
CCN(CC)S(=O)(=O)c1ccc(N2CCc3ccccc3C2)nc1	.	.	.	/	39.8µM
SMILES	JMJD2A Tudor inh	HP1b chromo inh	BAZ2B block	L3MBTL1 block	G9a block
O=c1oc2ccccc2c(N2CCC(c3ccccc3)CC2)c1[N+](=O)[O-]	.	.	.	/	?
CCOc1ccc(C(=O)N2CCN(C(=O)c3ccco3)CC2)cc1OCC	.	.	.	.	.[12.7 µM]
COc1ccccc1NC(=O)Cc1cccc2ccccc12	.	.	.	.[2.29 µM]	.[0.501 µM]
COC(C(=O)N/N=C(\C)c1ccc(O)cc1)c1ccccc1 (stereo not drawn)	.	.	.	.	.
O=C1CCc2cc(S(=O)(=O)Nc3ccc4ccccc4c3)ccc2N1	.	/	/	/	/
O=c1c2ccccc2c(C=NC2CCN(Cc3ccccc3)CC2)c(O)n1Cc1ccc2c(c1)OCO2	/	/	8.9µM	.	8.9µM
COc1ccc(C(=O)[C@H]2[C@H]3C(=O)N(c4ccc(C)cc4)C(=O)[C@H]3C3C=CC=NN32)cc1 (stereo partly drawn)	.	.	40µM	/	/
CCN(CC)C(=O)c1[nH]cnc1C(=O)Nc1ccc(Cl)cc1	.	.	50.1µM	.	.[0.501 µM]
Cc1ccc2cc(C(c3nnnn3Cc3ccccc3)N3CCc4ccccc43)c(=O)[nH]c2c1 (stereo not drawn)	?	.	?	/	.[12.7 µM]
COc1ccc(-c2nnc(NC(=O)C3=COCCO3)o2)cc1	.	.	28µM	.	.
Cc1ccc(S(=O)(=O)c2cn(Cc3ccccc3)c3cc(N4CCCC4)c(F)cc3c2=O)cc1C	.	.	.	/	.
C1=CC2c3ccccc3NC(c3ccncc3)C2C1 (stereo not drawn)	45µM	?	?	?	1.6µM
CCc1nnc(NC(=O)C2Cc3ccccc3CN2S(=O)(=O)c2ccc(C)cc2)s1 (stereo not drawn)	?	.	?	.	40µM
O=C(NNc1ncnc2c1cnn2-c1ccccc1)c1cccc(Cl)c1	.	.	.	/	?
CCCNC(=O)NNC(=O)c1ccc(F)cc1	?	.	.	.	.
CCc1ccc(CNC(=O)CCSCc2ccccc2F)cc1	.	.	.	/	.
COc1ccc(C(=O)/C=C/c2ccc(O)cc2)cc1	.	.	.	.	.
COCCCn1c(=O)c2sccc2n2c(CCCC(=O)Nc3cc(C)cc(C)c3)nnc12	.	.	.	/	.
COC(=O)c1ccccc1NC(=O)c1sc(=S)n(C)c1N	.[11.4 µM]	?	.	.	7.9µM
C/C(CC(=O)NCc1ccccc1)=N\NC(=O)c1cnccn1	?	.	.	.	40µM
CCOc1ccc(-n2c(C)c(C(=O)OC)c3cc(O)ccc32)cc1	.	.	?	/	/
Cc1ccc(Nc2nc(-c3sc(NC(=O)c4ccco4)nc3C)cs2)cc1	?	.	?	.	?
CC1CCN(S(=O)(=O)CCNC(=O)c2ccccc2)CC1	.	.	.	.	.
COc1cccc(NC(=O)Cn2cnc3c(nc4n3CCCCC4)c2=O)c1	.	.	.	/	.
CN(CC(=O)Nc1ccc(N2CCOCC2)cc1)C(=O)CCNC(=O)c1ccc(Br)cc1	.	.	.	.	45µM
COC(=O)c1nc(NC(=S)NC(=O)c2cccs2)sc1C	.	.	.	/	50µM
Cc1cc(NS(=O)(=O)c2ccccc2)c(C)c(Cl)c1O	?	?	.	.	28µM
